Data published in ChEMBL document CHEMBL4513216, “Probing the Open Global Health Chemical Diversity Library for Multistage-Active Starting Points for Next-Generation Antimalarials” (ACS Infect Dis, 2020).
Hit rate of the full screen: of about 68,000 compounds, about 2,700 (4%) showed an effect of 50% or more. The full list was thinned out, with strong results kept by preference.

System: Plasmodium berghei
Assay: Screen against P. berghei liver stage (PbLuc), transformed with Luciferase, at 2uM
Type: functional, HepG2
Conditions: tested at 2 uM

| Structure (SMILES) | INHIBITION [%] |
| --- | --- |
| Cc1cc(-c2nnn(CCC(N)=O)n2)ccc1F | 5 |
| O=S(=O)(CC1CC1)c1ncc(CN2CCOCC2)n1CC1CCCO1 (centres undefined) | 3.49 |
| O=C(NCC(=O)N1CCc2ccccc2C1)c1cnccn1 | 23.94 |
| C1CC(c2nnc(CN3CCCC3c3noc(C4CC4)n3)o2)C1 (centres undefined) | 21.43 |
| Cc1nc(NCCSc2nnc(C)s2)c2cccnc2n1 | 21 |
| CCn1c(C2CCN(C(=O)c3ccc4cc[nH]c4c3)CC2)n[nH]c1=O | -9.71 |
| Cn1cc(C(=O)CC2CCCN2C(=O)c2ccc(Cl)cn2)cn1 (centres undefined) | 24.55 |
| CCCn1nccc1NC(=O)CN1CCC[C@H]1CO | 13.53 |
| O=C(CCc1nc(Cl)n[nH]1)N1CCC2(CCCNC2=O)C1 (centres undefined) | -35.22 |
| O=S1(=O)c2ccccc2C2(CCN(Cc3cccnc3)C2)N1CC1CC1 (centres undefined) | 30.39 |
| O=C(NC1CC1)C1CN(c2nc3ccccc3s2)CCN1 (centres undefined) | -17.07 |
| Cc1noc2nc(C3CCN(Cc4ccncc4)CC3)cc(C(F)F)c12 | 17.51 |
| O=C(c1ccc2c(c1)OCO2)N1CCCC(n2ccnc2)C1 (centres undefined) | -0.05 |
| COC(=O)N1CCCC(NC(=O)NCc2ccc(C)nc2)C1 (centres undefined) | 22.07 |
| Cc1cccc(CN2CCc3onc(CO)c3C2)n1 | 52.12 |
| COc1cc(N2C[C@@H](C)[C@](O)(C3CC3)C2)nc(N)n1 | 56.12 |
| O=C(O)c1ccnc(SCC(=O)c2ccccc2)c1 | 25.23 |
| O=S1(=O)c2cccnc2OC(COc2ccccc2)CN1CC1CC1 (centres undefined) | 22.01 |
| O=C(Cc1ccccc1)NCCNCc1cccc(O)c1 | 31.57 |
| CCc1cc(N2CCC(n3cc(C(=O)NC4CC4)nn3)CC2)ncn1 | 52.66 |
| Cc1nc(CN(C)C2CCN(CCCc3ccccc3)C2)no1 (centres undefined) | 16.25 |
| Cc1cccc(NC(=O)c2nn(C3CCS(=O)(=O)C3)c3c2CCCC3)n1 (centres undefined) | 9.29 |

| Structure (SMILES) | INHIBITION [%] |
| --- | --- |
| CO[C@@H]1CO[C@@]2(CCCN(C(=O)C3CC=CC3)C2)C1 | -29.49 |
| CCc1sc(-c2nnc(CNCCn3cc(C)cn3)o2)cc1C | 53.03 |
| Cc1c(C(=O)NC(C)C)nnn1-c1cccc(C(F)(F)F)c1 | -8.75 |
| NCCCNS(=O)(=O)Cc1ccc(Br)cc1 | 5.28 |
| O=C(CCC1CCCO1)NCc1ccccc1Cn1cncn1 (centres undefined) | 64.16 |
| CC(C)NC(=O)[C@H]1C[C@H]2OCC[C@H]2N(Cc2ccc3ccccc3n2)C1 | 55.8 |
| OCC1CCCN1c1cc(NCCc2ccccn2)ncn1 (centres undefined) | -13.49 |
| Cc1csc(N2CCN(Cc3nnsc3Cl)CC2C)n1 (centres undefined) | -39.79 |
| O=C1COc2ccc(C(=O)NS(=O)(=O)c3cc(F)ccc3F)cc2N1 | -9.66 |
| Cc1ccc(NS(=O)(=O)c2cc3c(c(C(=O)O)c2)OCCO3)c(F)c1 | 57.95 |
| CN(C(=O)c1ccncc1)c1nnc(C2CCOC2)s1 (centres undefined) | 24.58 |
| CC(=O)N1CCC(NC(C)c2cnn(-c3ccc(F)cc3F)c2C)CC1 (centres undefined) | 79.21 |
| Cc1cccc(C2(CNC(=O)CCNS(C)(=O)=O)CCCC2)c1 | 3.9 |
| c1cc(-c2cncc(C3CCNCC3)n2)n[nH]1 | 29.25 |
| Cc1ccc(N2C[C@H]3CCC[C@@H](CN4CCOCC4)[C@H]3C2)nn1 | -7.49 |
| Cc1ncc(CN(C)C(=O)Nc2cccc(N3CCNC3=O)c2)s1 | -82.26 |
| Cc1csc(NC(=O)CN2CCc3c(nc(C4CC4)n3C)C2)n1 | -1.02 |
| CC(=O)c1cc(CC(=O)NCc2cccc(F)c2F)cs1 | 36.26 |
| Cn1nccc1C(=O)N1CCC(n2cc(-c3ccsc3)nn2)CC1 | 15.68 |
| Cc1nc[nH]c1CN(Cc1ccccc1)C1CC(C)(C)NC(C)(C)C1 | 50.68 |
| Cc1ccc(CN2C[C@H]3CN(Cc4ccccc4Cl)CCN3C2=O)cc1 | 40.83 |
| CC(=O)N1CCC(N2CCOC(CC3CCCCC3)C2)CC1 (centres undefined) | 56.69 |

| Structure (SMILES) | INHIBITION [%] |
| --- | --- |
| NC(=O)NCC1CCCCN1Cc1nc(-c2ccco2)no1 (centres undefined) | -3.06 |
| CCOc1nnc(CN2CCC(c3cc4ccccc4[nH]3)CC2)s1 | 38.33 |
| CC(Cn1cccn1)NCCCc1nc(-c2cccs2)no1 (centres undefined) | 21.39 |
| COc1ccc(C(=O)Nc2cc(CC(C)C)nn2C)cc1 | 19.35 |
| CCc1nc2n(n1)CC(NCc1nc(-c3cccnc3)no1)CC2 (centres undefined) | 41.71 |
| CN(C)Cc1cnc2n1CCN(C(=O)C1CC=CC1)CC2 | 46.27 |
| CC1CCN(S(=O)(=O)N2CCCC(c3cccc(C(=O)O)c3)C2)CC1 (centres undefined) | -18.41 |
| Cc1ccc(C2COCCN2C(=O)c2ccsc2)o1 (centres undefined) | 16.01 |
| Cc1cncc(C2CCCN(Cc3ccncc3)C2)n1 (centres undefined) | -33.09 |
| COCCN(Cc1cnn(C)c1)Cc1ccc(C)o1 | 12.58 |
| CC(C(=O)N(C)C)N1CCCN(C(=O)Oc2ccccc2)CC1 (centres undefined) | 10.43 |
| O=C(Cc1ccccc1)N1CCOC(c2nc(-c3ncccn3)no2)C1 (centres undefined) | 0.18 |
| Cc1cc(C)c2nc(CN3CCCC(c4cc[nH]n4)C3)cc(O)c2c1 (centres undefined) | -45.64 |
| OC1(c2ccccc2F)CCN(Cc2ccccc2N2CCCC2)CC1 | 14.73 |
| CN(C)C(=O)CN1CCN(c2ncccn2)[C@@H]2CS(=O)(=O)C[C@@H]21 | 58.69 |
| O=C(c1cccc(F)c1)N1CCC2(CC1)CN(c1ccccn1)CCO2 | -29.13 |
| CNc1cc(C2CCCN2C(=O)CCc2cnn(C)c2C)ccn1 (centres undefined) | 73.23 |
| O=C(c1ccccc1)N1C[C@H]2CC[C@@H](C1)N(S(=O)(=O)c1cccnc1)C2 | -23.58 |
| O=C(O)c1cc(C2=CCCCC2)cc(S(=O)(=O)NCc2ccccn2)c1 | 40.88 |
| CC(C)c1cccc(-n2cc(O)c(C(N)=O)n2)c1 | 11.9 |
| CC(C)N1CCOCC2(CCN(c3cnccn3)CC2)C1 | -10.43 |
| Cc1ccc(F)cc1NC(=O)NCC(C)N1CCOCC1 (centres undefined) | -0.54 |

| Structure (SMILES) | INHIBITION [%] |
| --- | --- |
| CCc1ncnc2c1CCN(S(=O)(=O)CC)CC2 | 1.81 |
| CC(NC(=O)CCc1nc(C(C)(C)C)no1)c1nnc2n1CCC2 (centres undefined) | 64.2 |
| CN(C)c1nccc(N2CCO[C@H]3CN(Cc4ccco4)C[C@H]32)n1 | 28.14 |
| N#Cc1ccc(CNC(=O)NC2CCN(CC(F)F)CC2)cc1 | -39.58 |
| CC1N(C)C(=O)COC12CCN(C(=O)Cc1ccsc1)CC2 (centres undefined) | 2.18 |
| Cc1noc(CNC(=O)[C@@H](C)NC(=O)OC(C)(C)C)n1 | -29.78 |
| COc1cccc(CC(=O)N2CCCC2c2nc(C)c(F)c(O)n2)c1 (centres undefined) | 52.82 |
| CCN(Cc1cccc(-c2ccncc2)c1)S(N)(=O)=O | 20.14 |
| CCc1noc(CS(=O)(=O)Cc2ccccc2Cl)n1 | 61.32 |
| O=C(NCC(F)(F)F)C1CSCN1S(=O)(=O)c1ccccc1F (centres undefined) | 14.06 |
| CCOc1ncccc1C(=O)N1CCCC1Cn1nc(C)cc1C (centres undefined) | 11.95 |
| CN(C)c1nccc(-c2c[nH][nH]c2=O)n1 | 3.97 |
| COc1ccccc1Oc1ncccc1CNC(=O)[C@H](N)CC(C)(C)C | 62.39 |
| COCCN(C)C(=O)c1nc2c(s1)CCCN2C | 32.04 |
| CCc1cc(NCc2ccccc2CN2CCCC2)n2ncnc2n1 | -23.61 |
| COc1ccc(C)cc1CN1CCC(c2cc3ncccc3cn2)CC1 | -17.29 |
| Cc1cccc(CN2C[C@@H]3COC[C@H](NS(C)(=O)=O)[C@@H]3C2)n1 | 32.85 |
| Cc1ncnc2c1CCN(Cc1ccc3c(c1)OCO3)CC2 | -39.9 |
| O=C(O)C(c1ccc2c(c1)OCO2)N1CCCC1 (centres undefined) | 4.53 |
| CCc1nccn1C1CCCN(C(=O)c2ccnc(C)n2)C1 (centres undefined) | 20.53 |
| O=C(c1ccno1)N1CCO[C@@H]2CC(COCc3ccccn3)C[C@H]21 (some centres undefined) | 43.24 |
| c1ccc(CN2CCCC(CNc3ncnc4c3CCNCC4)C2)cc1 (centres undefined) | 29.87 |

| Structure (SMILES) | INHIBITION [%] |
| --- | --- |
| CC1CN(Cc2ccccc2)CCCN1CCS(C)(=O)=O (centres undefined) | -7.07 |
| COC(=O)c1ccc(/C=C/c2ncc(C(=O)O)s2)cc1 | -39.34 |
| CCNC(=O)NC1CCN(c2ccc(S(=O)(=O)CC)cc2)CC1 | -6.38 |
| CC(CCc1ccccc1)NC(=O)Nc1cnn(CC(N)=O)c1 (centres undefined) | 41.72 |
| COCC(=O)N1C[C@H]2CNC[C@@]2(C(=O)NCc2nc(C)cc(C)n2)C1 | 67.44 |
| Cc1cccc(N2CCC3(CCCN3Cc3cnn(C)c3C)CC2)n1 | 11.33 |
| NC(=O)C1CN(C(=O)Nc2cc(Cl)cc(Cl)c2)CCO1 (centres undefined) | 80.56 |
| CC[C@@H]1N(Cc2ccncc2)CCC[C@]12CCC(=O)N2CCOC | 28.86 |
| OC(CN1CCN(CC(F)F)CC1)c1ccc(Br)cc1 (centres undefined) | 15.84 |
| CC(CNC(=O)c1cnccn1)Oc1ccc(F)cc1 (centres undefined) | 52.84 |
| Cc1c(C(C)NC(=O)Nc2ccc(F)cc2F)cnn1C (centres undefined) | -41.11 |
| CSc1ncccc1C(=O)Nc1ccc(Cn2ccccc2=O)cc1 | 52.45 |
| CN(C)c1cc2c(nn1)CCN(C(=O)C1Cc3ccccc3O1)C2 (centres undefined) | 11.24 |
| CC1CN(CC(=O)NC2CCOCC2)CCN1Cc1nccn1C (centres undefined) | -0.99 |
| CC1CCCCN1CCNC(=O)c1ccn(-c2cccc(F)c2)n1 (centres undefined) | 2.18 |
| Cc1cccnc1NC(=O)N(CCO)Cc1ccsc1 | 36.95 |
| C[C@@H]1CN(C(=O)c2ccc(Br)cc2F)CC(C(N)=O)O1 (some centres undefined) | 57.34 |
| CCN(CCOC)C(=O)c1cc(COc2ccc3c(c2)CCCC3)on1 | 29.89 |
| Fc1cccc(CN2CCC(c3cc4ncccc4cn3)CC2)c1F | -27.12 |
| C[C@@H]1CN(Cc2ccccc2)CCN1C(=O)NCc1nccs1 | 14.83 |
| Cc1ccc(C(=O)N2CCC(Oc3ccc(F)cc3F)CC2)c(=O)[nH]1 | 60.31 |
